Screening results from PubChem BioAssay.
LDHA inh – blocks human lactate dehydrogenase A. P00338. actives 0.15% (n = 480,000). activity change, % (values are at about 110 or 230 µM). purified LDHA, NADH/diaphorase-resazurin fluorescence; active compounds read low; in the data active = activity change below about -30%; inconclusive = mostly about -25% to -30%;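 also: plate controls were DMSO wells for no effect and wells without enzyme for full effect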
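Resorufin fluorescence (ex540/em590), read at 0 and 20 min after diaphorase/resazurin addition, reports the NADH left after a 5 min room-temperature reaction of 2 nM human LDH5 with 0.06 mM NADH and 0.2 mM pyruvate.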
12-LOX inh – inhibitors of human 12S-lipoxygenase ALOX12 | purified 12hLO, xylenol orange hydroperoxide absorbance | Potency, µM (doses to about 108 µM), without a hit: at the top dose activity change, negative = inhibition, usual class: inhibitors | actives 1.1% (n = 580,000) | AID 1671190; also: potency is read from the fitted curve at half-maximal effect; % is scaled to controls: 0 for no effect and ±100 for the full control effect
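Purified human 12hLO at 150 nM in 25 mM Hepes, 0.01% Triton X-100, pH 7.0, preincubated 15 min at room temperature with compound. Reaction started with 40 uM arachidonic acid, 30 min at room temperature. Hydroperoxide measured by Fe-xylenol orange, 573/405 nm absorbance ratio.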
Nrf2 activator – activators of Nrf2 (ARE) signaling. actives 0.31% (n = 410,000). AREc32 ARE-luciferase reporter (MCF7-derived line), luminescence, 24 h. Potency, µM (top dose mostly 46.1 µM), for the others: top-dose activation, actives largely listed as activators; also: potency is read from the fitted curve at half-maximal effect; % of control where 0% means no effect; nearly all actives have a fitted effect of over 65% in size
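Cells of the AREc32 ARE-luciferase line are plated in OPTI-MEM containing 5% FBS and left overnight at 37 deg C. Compounds are pinned in, incubation continues 24 hr, and firefly luciferase signal is then measured.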
mIDH1 inhibitor – inhibitors of human mutant IDH1 R132H; O75874; IDH1-R132H enzyme, NADPH consumption, diaphorase/resazurin fluorescence; Potency, µM (highest dose often 76.6 µM), for inactives: at the highest dose activity change, negative = inhibition, actives largely listed as inhibitors; actives 0.093% (n = 390,000); AID 602179; also: potency is read from the fitted curve at half-maximal effect; % is scaled to controls: 0 for no effect and ±100 for the full control effect; nearly all actives have a fitted effect of over 65% in size
Target sequence (O75874 whole entry R132H, stated change not applied): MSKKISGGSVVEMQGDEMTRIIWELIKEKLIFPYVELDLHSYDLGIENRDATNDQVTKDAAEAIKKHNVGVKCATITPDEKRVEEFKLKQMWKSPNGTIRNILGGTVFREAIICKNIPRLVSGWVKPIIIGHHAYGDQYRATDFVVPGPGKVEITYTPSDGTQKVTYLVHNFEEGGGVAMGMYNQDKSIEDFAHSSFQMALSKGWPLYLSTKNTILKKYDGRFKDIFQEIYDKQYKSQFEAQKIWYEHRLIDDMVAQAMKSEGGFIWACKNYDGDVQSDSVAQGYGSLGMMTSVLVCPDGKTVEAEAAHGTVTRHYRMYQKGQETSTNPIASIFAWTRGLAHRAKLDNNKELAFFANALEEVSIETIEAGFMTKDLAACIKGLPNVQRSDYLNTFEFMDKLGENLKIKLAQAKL
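IDH1-R132H (0.5 ug/mL) preincubated 30 min with compound, then NADPH (0.016 mM) and alpha-KG (2 mM) added; 80 min at RT, pH 7.5. Remaining NADPH coupled via diaphorase/resazurin to fluorescence (540/590 nm); concentration-response curves normalized to no-enzyme control.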
A549 viability – A549 cytotoxicity, counter-screen for Nrf2 inhibitors; Potency, µM (top dose mostly 46 µM), without a hit: top-dose activity change, negative = cytotoxicity, actives largely listed as inhibitors; actives 0.16% (n = 390,000); A549 ARE-Fluc cells, CellTiter-Fluor viability, 18-24 h; also: potency is read from the fitted curve at half-maximal effect; % is scaled to controls: 0 for no effect and ±100 for the full control effect
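A549 ARE-Fluc cells in 5% FBS OPTI-MEM, 5000 cells/well, rested 2 h then exposed to compounds in concentration-response for 18-24 h at 37 °C. Viability by CellTiter-Fluor fluorescence (Ex 405/Em 525) after 30 min; luciferase luminescence (BugLite, 15 min, RT) read afterwards.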
Nrf2 block – blocks Nrf2 signaling; A549 ARE-Fluc reporter, luciferase luminescence, 18-24 h; actives 2.1% (n = 360,000); Potency, µM (top dose mostly 46 µM), inactives show at the highest dose activity change, negative = inhibition, hits mostly inhibitors; also: potency is read from the fitted curve at half-maximal effect; % is scaled to controls: 0 for no effect and ±100 for the full control effect; nearly all actives have a fitted effect of over 60% in size
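A549 ARE_Fluc cells, 5000/well, 5% FBS OPTI-MEM; compounds in dose-response, 18-24 h at 37 °C/5% CO2; CellTiter-Fluor viability read (Ex 405/Em 525), then BugLite luciferase luminescence = Nrf2 activity.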
* marks the source's active call; other numbers are inactive results; [ ] = dose if it differs, or a comment. In the library only some 2.7% were active in any assay of this set; here they are far more common. Unless noted, calls follow the shape of the dose curve; as a rule, active = well fitted curve in the direction sought with a large enough effect; inconclusive = small, poorly fitted or top-dose-only effect, or another doubt; inactive = no such curve, though single readings can be large; an effect the other way counts as inactive or inconclusive.

What do the screens show for `O=S(=O)(Nc1nc2ccccc2nc1N1CCCC1)c1ccc(F)cc1`?
LDHA inh: 1.7; 12-LOX inh: -6.6%

How did Cc1c(OC(C)C(=O)NCc2ccncc2)ccc2c3c(c(=O)oc12)CCCC3 (centres undefined) do in these assays?
LDHA inh: -3.6; 12-LOX inh: -2.4%; Nrf2 activator: 0.2%; mIDH1 inhibitor: 1.3%; A549 viability: -1.4%; Nrf2 block: 23.1µM*

Results for CO/N=C/NC(=O)NOCc1ccc(Cl)cc1Cl ?
LDHA inh: -0.5; 12-LOX inh: 0.0%; Nrf2 activator: 0.9%; mIDH1 inhibitor: 5.4%; A549 viability: -2.8%; Nrf2 block: 11.0%

Results for O=c1c2ccccc2nc2n1-c1ccccc1CCC2 ?
LDHA inh: -0.6; 12-LOX inh: 0.0%; Nrf2 activator: 0.1%; mIDH1 inhibitor: -2.0%; A549 viability: -16.1%; Nrf2 block: -4.4%

How did O=S(=O)(O)c1cc(O)c2c(O)c(N=Nc3cc(Cl)ccc3O)c(S(=O)(=O)O)cc2c1 do in these assays?
LDHA inh: 30.5; Nrf2 activator: -1.2%; mIDH1 inhibitor: 9.0%; A549 viability: 14.6µM*; Nrf2 block: 20.6µM*

What do the screens show for `CCOn1c(=O)c(=O)n(OCc2ccccc2)c2ccccc21`?
LDHA inh: -1.0; 12-LOX inh: 0.0%; Nrf2 activator: 22.4µM*; mIDH1 inhibitor: -1.7%; A549 viability: -1.0%

How did COc1ccc(/C=C/C(=O)c2ccc(C(=O)O)s2)cc1OC do in these assays?
LDHA inh: -1.4; 12-LOX inh: 5.62µM*

Results for CCOc1ccccc1Nc1nc(-c2ccccc2)cs1 ?
LDHA inh: 0.5; 12-LOX inh: inconclusive

How did COC(=O)C1=C(C)NC(=O)CC1C(=O)Nc1cc(Cl)cc(Cl)c1 (centres undefined) do in these assays?
LDHA inh: -7.0; 12-LOX inh: inconclusive

What do the screens show for `CCC(=O)N1CCc2cc(Br)cc(S(=O)(=O)N3CCC(C(=O)Nc4ccccc4F)CC3)c21`?
LDHA inh: 1.4; 12-LOX inh: -16.3%; Nrf2 activator: 0.3%; mIDH1 inhibitor: 6.2%; A549 viability: 0.6%; Nrf2 block: 13µM*

Results for CCOc1cc(CNc2ccc3c(c2)CCC3)ccc1O ?
LDHA inh: 5.9; 12-LOX inh: -16.9%; Nrf2 activator: 3.2%; mIDH1 inhibitor: 8.4%; A549 viability: -2.7%; Nrf2 block: 0.4%

What do the screens show for `CC(=O)Oc1c(Br)cc(N(C(C)=O)S(=O)(=O)c2ccccc2)c2ccccc12`?
LDHA inh: 9.1; 12-LOX inh: 12.6µM*; Nrf2 activator: -3.0%; mIDH1 inhibitor: 4.6%; A549 viability: 4.1%; Nrf2 block: 13.4%

Results for CC(C)c1nc2c(c(-c3ccc(Cl)cc3)n1)CCN(C(=O)c1ccccc1)CC2 ?
12-LOX inh: -0.2%[6.33 µM]

Results for CC(=O)Nc1ccc(C=NNc2ccc(S(=O)(=O)Nc3ccccc3C(=O)O)cc2[N+](=O)[O-])cc1 ?
LDHA inh: inconclusive; 12-LOX inh: inconclusive; Nrf2 activator: -1.8%; mIDH1 inhibitor: -3.9%; A549 viability: -12.7%; Nrf2 block: 3.5%

How did CCOc1ccc(Cc2c(Cl)nc(SC)nc2N(C)C)cc1 do in these assays?
LDHA inh: 0.4; 12-LOX inh: -17.1%; Nrf2 activator: -0.1%; mIDH1 inhibitor: 1.7%; A549 viability: 14.7%; Nrf2 block: 13µM*

Results for Cc1ccc2cc(C#N)c(NCCNC(=O)C3CC3)nc2c1C ?
LDHA inh: -15.2; 12-LOX inh: 0.0%; Nrf2 activator: -0.4%; mIDH1 inhibitor: 4.8%; A549 viability: -18.5%; Nrf2 block: 7.31µM*

Results for CCc1nc(C)ccc1OCC(=O)O ?
LDHA inh: -7.4; 12-LOX inh: inconclusive; Nrf2 activator: -0.9%; mIDH1 inhibitor: 0.5%; A549 viability: -0.5%

How did Cc1ccc(-c2cc(C(=O)N3CCCCC3)c3cc(Br)ccc3n2)o1 do in these assays?
LDHA inh: 8.2; 12-LOX inh: 8.91µM*

Results for CCOc1cc(CNCCSc2nnnn2C)ccc1OCc1ccc(Cl)cc1Cl ?
LDHA inh: 2.0; 12-LOX inh: -36.0%; Nrf2 activator: -3.0%; mIDH1 inhibitor: -1.2%; A549 viability: inconclusive; Nrf2 block: -27.2%

Results for Nc1nnnn1NCc1ccc(-c2ccccc2F)o1 ?
LDHA inh: 0.0; 12-LOX inh: -12.2%

How did Cn1c(COc2ccc3c(c2)CCCC3)nnc1SCC(=O)NC1CCCCC1 do in these assays?
LDHA inh: 13.2; 12-LOX inh: inconclusive

What do the screens show for `CCC(C(=O)c1ccccc1)n1c(N2CCOCC2)nc2c1c(=O)n(C)c(=O)n2C` (centres undefined)?
LDHA inh: -9.0; 12-LOX inh: 0.5%

Results for CC(C)[C@H](NC(=O)C12CC3CC(CC(C3)C1)C2)C(=O)O ?
LDHA inh: -5.7; 12-LOX inh: 56.2µM*

How did CCC(=O)Nc1ccc(C(=O)Cn2ncc(Cl)c(Cl)c2=O)cc1 do in these assays?
LDHA inh: -3.4; 12-LOX inh: 4.1%; Nrf2 activator: 6.31µM*; mIDH1 inhibitor: -11.0%; A549 viability: -3.4%; Nrf2 block: 16.7%

How did C/C(=N\NC(=O)CSc1nc2ccccc2s1)c1ccco1 do in these assays?
LDHA inh: 0.4; 12-LOX inh: -11.8%; Nrf2 activator: 7.08µM*; mIDH1 inhibitor: -1.6%; A549 viability: 18.9%; Nrf2 block: 7.6%

How did COc1ccc(/C=C/C(=O)c2ccc(C(=O)O)s2)c(OC)c1 do in these assays?
LDHA inh: 2.3; 12-LOX inh: -47.2%

Results for CCOc1ccc(CNC(=S)N/N=C/c2ccc(OC)c(OC)c2)cc1 ?
LDHA inh: -3.1; 12-LOX inh: 14.1µM*; Nrf2 activator: 0.9%; mIDH1 inhibitor: -0.9%; A549 viability: -0.7%; Nrf2 block: -15.8%

Results for O=C(CSc1nnc(-c2ccncc2)n1Cc1ccco1)Nc1nc(-c2ccccc2)cs1 ?
LDHA inh: -16.2; 12-LOX inh: inconclusive; Nrf2 activator: 0.5%; mIDH1 inhibitor: -0.4%; A549 viability: inconclusive; Nrf2 block: 13µM*

How did COc1ccccc1NC(=O)COc1ccc(C)cc1-n1cnnc1 do in these assays?
LDHA inh: 10.0; 12-LOX inh: -0.9%

What do the screens show for `CC(=O)N(CCCNC(=O)c1cc(F)cc2nc(C)c(C)nc12)C(C)C`?
LDHA inh: -2.1; 12-LOX inh: -6.0%

How did CCn1cc(CNC(=O)c2ccc(OC3CCN(Cc4ccccn4)CC3)cc2)cn1 do in these assays?
LDHA inh: 2.9; 12-LOX inh: 0.0%; Nrf2 activator: 2.6%; mIDH1 inhibitor: -7.8%; A549 viability: 1.4%; Nrf2 block: 11.6µM*
